Sampled rows, rich in hits. Any-hit rate of the full collection: about 2.4%.
D2 PAM-1 – positively modulates the human D2 dopamine receptor allosterically; P14416; HEK293 T-REx D2, calcium flux, EC20 dopamine potentiation; potentiation, % at 10 µM; hit rate 0.34% among 340,000; AID 485347;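 active = potentiation over 3 SD above the plate norm, cut at about 30% in these data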
Target sequence (P14416 whole entry, looked up): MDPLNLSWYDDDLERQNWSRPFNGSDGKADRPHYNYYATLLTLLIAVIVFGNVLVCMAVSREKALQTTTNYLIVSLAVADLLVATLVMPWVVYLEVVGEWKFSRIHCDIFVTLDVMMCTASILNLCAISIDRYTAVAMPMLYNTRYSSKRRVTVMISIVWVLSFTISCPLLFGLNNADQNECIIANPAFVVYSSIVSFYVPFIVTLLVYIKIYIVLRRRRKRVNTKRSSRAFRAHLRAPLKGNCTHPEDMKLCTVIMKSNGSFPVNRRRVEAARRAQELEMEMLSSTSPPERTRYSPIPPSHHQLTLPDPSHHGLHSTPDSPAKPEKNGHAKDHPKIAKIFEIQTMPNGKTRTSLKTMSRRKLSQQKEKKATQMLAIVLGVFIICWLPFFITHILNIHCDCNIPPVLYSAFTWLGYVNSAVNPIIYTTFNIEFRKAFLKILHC
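Tetracycline-induced Hek293 Trex D2 cells, force-coupled to calcium, loaded with no-wash calcium dye. Compound added with 180 s kinetic read for agonism, then EC20 dopamine and a further 180 s read for potentiation.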
D2 ag-1 – agonists of human D2 dopamine receptor. P14416. HEK293 T-REx D2 cells, calcium flux agonist mode. activation, % at 2 µM. hit rate 0.53% among 340,000;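 active = activation over 3 SD above normal in the single-dose calcium agonist read, cut at about 30% in these data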
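HEK293 Trex D2 cells, tetracycline-induced, o/n 30 C 5% CO2; no-wash Ca dye, RT 30–90 min; 10-cycle baseline, 23 nl cpd added, kinetic Ca read 180 s; agonist hits = positive Ca response.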
D2 ag-2 – human D2 receptor agonism in beta-arrestin assay | P14416 | DiscoveRx PathHunter D2 beta-arrestin, luminescence, 90 min; 100% = 57 uM dopamine signal | activation, % (test concentration not listed) | hit rate 0.084% among 360,000 | AID 624465; in the data active = activation above about 40%; inconclusive = between about 15% and that limit
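Agonist mode: compounds alone added to overnight-plated D2 PathHunter cells for 90 min at 37 C, with 57 uM final dopamine (EC100) defining full response. Beta-arrestin recruitment detected by chemiluminescent reagent, read after 1 h at ambient temperature.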
D2 PAM-2 – human D2 receptor positive allosteric modulation. P14416. DiscoveRx D2 beta-arrestin cells, luminescence, 90 min; 100% = 57 uM dopamine signal. potentiation, % (no concentration beside the values). hit rate 0.23% among 360,000; in the data active = potentiation above about 50%; inconclusive = mostly about 30% to 49%
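PathHunter D2 cells, attached overnight at 37 deg C, received compound in DMSO plus dopamine at EC20 (50 nM final) for 90 min at 37 deg C. Beta-arrestin recruitment was read as luminescence after 1 h with detection reagent at ambient temperature.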
D2 antagonist – D2 dopamine receptor (human) antagonism. P14416. hit rate 2% among 340,000. HEK293 TREx D2 cells, calcium flux, dopamine EC80. inhibition, % at 10 µM; in the data active = inhibition above about 30%; inactive = below that, where a call was filed
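HEK293 T-REx D2 cells, tet-induced, calcium dye no-wash. Cpd pintool add, 180 s kinetic, then EC80 DA, 180 s kinetic. Ca flux read.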
D3 arrestin ag – D3 receptor agonism confirmed, beta-arrestin readout; hit rate 4% among 2,300; shares compounds with D2 ag-1; Potency, µM (titrated, usually from 76.9 µM), hits mostly activators; DiscoveRx D3 beta-arrestin cells, luminescence, 90 min; note: nearly all actives have a fitted effect of over 70% in size
D2 ag-3 – D2 receptor agonism, beta-arrestin counterscreen. shares compounds with D2 ag-1. DiscoveRx PathHunter D2 beta-arrestin, luminescence, 90 min; response scale: percent relative to full dopamine signal. Potency, µM (titrated, usually from 76.9 µM), most hits filed as activators. hit rate 5.9% among 2,300; note: nearly all actives have a fitted effect of over 70% in size
Hits are given with their value; – = inactive; ? = inconclusive; · = not tested or not shown. Unless noted, calls come from the whole dose curve; as a rule, active = well fitted activation curve with a large enough effect; inconclusive = small, poorly fitted or top-dose-only effect; inactive = flat fitted curve, though single readings scatter.

SMILES	D2 PAM-1	D2 ag-1	D2 ag-2	D2 PAM-2	D2 antagonist	D3 arrestin ag	D2 ag-3
CCN1CCN(c2ncnc3scc(-c4ccc(C)c(C)c4)c23)CC1	–	–	–	–	–	·	·
O=C(CCN1CCN(c2ccccc2)CC1)c1ccc(Br)cc1	–	–	–	–	–	·	·
CC(=O)Nc1ccc(S(=O)(=O)Nc2ccn(Cc3ccccc3Cl)n2)cc1	–	–	–	–	–	·	·
O=C1CS/C(=N/N=C/c2ccncc2)N1	–	–	–	–	–	·	·
Cc1c(C#N)c(NC(=O)CCl)n(Cc2ccccc2)c1C	–	–	–	–	–	·	·
CN1CCc2c(sc(NC(=O)c3ccc(C(=O)c4ccccc4)cc3)c2C(N)=O)C1	–	69.1	–	–	37.1	–	–
COc1ccc(C(=O)Nc2cc(C(F)(F)F)ccc2-n2cnc3ccccc32)cc1	–	–	–	–	–	·	·
COc1cc(Br)c(CN2C(=O)NC3(CCCCCC3)C2=O)cc1OC	–	–	–	–	–	·	·
CCCN1CCc2c(sc(NC(=S)NC(=O)c3ccccc3)c2C#N)C1	–	76.9	–	–	77.6	–	–
CCOC(=O)C1CCCN(C2CC(=O)N(c3ccccc3)C2=O)C1 (configuration not stated)	–	–	–	–	–	·	·
CN1CCCC(CN2c3ccccc3Sc3ccccc32)C1 (configuration not stated)	·	·	–	–	·	·	·
CCCNC(=O)c1ccc2c(=O)c(O)c(-c3ccc(F)cc3)[nH]c2c1	·	·	–	–	·	·	·
C=CCOc1ccc(Br)cc1CNCC	–	62	–	–	67	–	?
Cc1cccc(N2CCN(CC(O)COCc3cccs3)CC2)c1C (configuration not stated)	–	56.1	–	–	70.5	0.316µM	–
CN(C)S(=O)(=O)c1ccc(Cl)c(NC(=O)CN2CCc3ccccc3C2)c1	–	60.9	64.0	–	87.3	10µM	14.1µM
CCOc1ccccc1NC(=O)c1ccc(NC(=O)C2CCCO2)cc1 (configuration not stated)	–	–	–	–	–	·	·
COc1cccc(-n2cc(CNC(=O)C3CCC(=O)N(C4CC4)C3)cn2)c1 (configuration not stated)	–	–	–	–	–	–	–
CCCN(CCC)CCCNC(=S)Nc1ccc2nc(N3CCN(CC)CC3)cc(C)c2c1	–	–	–	–	–	–	–
Cc1coc(C)c1C(=O)Nc1ccc2ccccc2c1	–	–	–	–	–	–	–
CCN1CCc2c(sc(NC(=S)NC(=O)c3ccc(Cl)cc3)c2C(N)=O)C1	–	43.6	–	–	–	–	–
O=C1CC(=C(c2ccccc2)c2ccccc2)C(=O)N1CCCN1CCN(c2cccc(Cl)c2)CC1	–	–	–	–	–	·	·
Cc1cc(C)c(NC(=O)CN2CCN(c3ccccn3)CC2)c(C)c1	–	–	–	–	–	–	–
Cc1cc(C)nc(/N=C(\N)Nc2ccc(CC(=O)OC(C)C)cc2)n1	–	33	–	–	59	–	?
CCc1cccc(NC(=O)C2CCCN(S(=O)(=O)c3cnc[nH]3)C2)c1 (configuration not stated)	–	–	–	–	–	·	·
COc1ccc(OC)c(NC(=O)C2CCCN(S(=O)(=O)c3c(C)noc3C)C2)c1 (configuration not stated)	–	–	–	–	43.7	–	–
SMILES	D2 PAM-1	D2 ag-1	D2 ag-2	D2 PAM-2	D2 antagonist	D3 arrestin ag	D2 ag-3
CC(Nc1n[nH]c(=O)[nH]c1=O)C(=O)N/N=C/c1ccccc1 (configuration not stated)	–	–	–	–	–	–	–
COc1ccccc1C1CCN(C(=O)c2ccccc2)CC1	–	–	–	–	–	·	·
COCc1ccc(-c2c(-c3ccccc3OC)sc3cc4c(cc23)OCO4)cc1	–	–	–	–	39.9	–	–
Cc1ccc(S(=O)(=O)N2CCC(C(=O)NCCCN3CCOCC3)CC2)cc1	–	–	–	–	–	·	·
COCc1cc(C)nc(OCC(=O)N/N=C/c2ccc(O)cc2)c1C#N	–	50	–	–	–	–	–
COc1ccc2oc(C(=O)Nc3cccc(S(=O)(=O)N4CCOCC4)c3)c(C)c2c1	–	–	–	–	–	–	–
CCOC(=O)CSc1nc2c(sc(=S)n2-c2ccc(OCC)cc2)c(=O)[nH]1	–	–	–	–	–	·	·
CC(C)(C)c1cc(CCC(=O)NNC(=S)NC(=O)c2ccccc2)cc(C(C)(C)C)c1O	·	·	–	–	·	–	–
O=C(Cn1cnc2ccccc2c1=O)N1CCN(Cc2ccc3c(c2)OCO3)CC1	–	50	?	–	55	–	?
Cc1ccc(S(=O)(=O)NCCC(=O)N2CCN(S(=O)(=O)c3ccccc3)CC2)cc1C	–	–	–	–	–	·	·
Cc1ccc([N+](=O)[O-])c(OCC(O)CNC(C)(C)C)c1 (configuration not stated)	–	–	–	–	–	·	·
COc1cccc(C2CC(=O)Nc3cc4c(cc32)CCC4)c1 (configuration not stated)	–	–	–	–	–	–	–
COc1ccc(C)cc1NC(=S)N1CCN(c2ccccn2)CC1	–	56.6	–	–	–	–	–
Cc1ccc(C(=O)NNC(=S)NC(=O)c2ccccc2)cc1	·	·	–	–	·	·	·
Cc1nn(-c2ccc(C(=O)N3CCN(S(=O)(=O)c4ccccc4C(F)(F)F)CC3)cc2)c(C)c1Cl	–	74	?	–	56	0.79µM	32µM
CCOC(=O)NC(NCc1ccccc1Cl)(C(F)(F)F)C(F)(F)F	–	–	–	–	–	·	·
Cc1ccccc1NC(=O)CN1CCc2ccccc2C1	–	67.9	?	–	40.1	?	?
CC(C)c1nnc(SCc2ccc(CSc3nnc(C(C)C)n3N)cc2)n1N	–	–	–	–	–	·	·
Cc1nc2sccn2c(=O)c1S(=O)(=O)N1CCN(c2ccc(F)cc2)CC1	–	–	–	–	–	·	·
CN(C)S(=O)(=O)c1cccc(NC(=O)CSc2ncnc3ccccc23)c1	·	·	–	–	·	?	?
CCCn1c(SCC(=O)c2ccc3c(c2)OCCO3)n[nH]c1=O	–	–	–	–	–	·	·
CC1(C)NC(=O)N(CC(O)CN(c2ccccc2)S(=O)(=O)c2ccc([N+](=O)[O-])cc2)C1=O (configuration not stated)	–	–	–	–	–	·	·
CCC(C)(C)C1CCC2(CC1)NC(=O)N(CC(=O)N(C)Cc1ccc3c(c1)OCCO3)C2=O (configuration not stated)	–	–	–	–	–	–	–
Fc1ccc(N2CCN(C3=Nc4cccc5cccc3c45)CC2)cc1	–	–	–	–	–	·	·
O=C(c1ccco1)N1CCN(c2c([N+](=O)[O-])nn(-c3ccc(Cl)cc3)[n+]2[O-])CC1	–	–	–	–	–	·	·
CSCCC(NC(=O)c1ccccc1Cl)C(=O)Nc1ccncc1 (configuration not stated)	–	–	–	–	–	–	?
COCCn1c(SCC(=O)c2ccc(F)cc2)nnc1C(C)C	–	–	–	–	–	·	·
CN(Cc1ccc2c(c1)OCCO2)C(=O)CN1C(=O)NC2(CCCCC2)C1=O	–	–	–	–	–	·	·
O=C(CC1SC(N2CCCC2)=NC1=O)Nc1ccc(C(=O)NCCOc2ccccc2F)cc1 (configuration not stated)	–	65.8	–	–	52.1	?	–

Screening data deposited in PubChem by National Center for Advancing Translational Sciences (NCATS).
